Source: PubChem BioAssay (several laboratories)
Hits are enriched below; roughly 6.9% of the tested compounds scored in any of these assays.
SKKanGAS inh: inhibitors of SKKanGAS S. pyogenes growth in kanamycin (SK-promoter or general growth effect). BacTiter-Glo, 6 h. inhibition, % at 7.5 µM. 300,000 tested, 1.3% active. AID 1662;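 active = mean replicate score, as percent of positive control median, at least 50; inconclusive = mean below 50 but one replicate at or above 50; inactive = mean and every replicate below 50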;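 also: strain carries kanamycin resistance gene driven by streptokinase promoter and grows in 40 µg/ml kanamycin; loss of luminescence reflects streptokinase promoter inhibition or plain growth inhibition; 0% = median of DMSO wells and 100% = positive control at its reference dose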
NR3A LBD binder: NR3A (human) ligand-binding domain modulation; NR3A LBD differential scanning fluorimetry, Tm shift; 0% = protein alone, 100% = glycine-bound protein; Tm shift relative to glycine control, % at 25 µM; 340,000 tested, 2.5% active;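 active = melting temperature shift of at least 10% of the positive control shift, at one fixed dose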
Mdm2-MdmX inh: inhibitors of human Mdm2/MdmX interaction; 330,000 tested, 3% active; SaOS-2 split-luciferase Mdm2/MdmX complementation, luminescence; O15151+Q00987; inhibition, % at 8 µM; AID 485346;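 active = inhibition of at least 50% at 8 µM in the primary screen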
Target sequence (O15151 whole entry, looked up): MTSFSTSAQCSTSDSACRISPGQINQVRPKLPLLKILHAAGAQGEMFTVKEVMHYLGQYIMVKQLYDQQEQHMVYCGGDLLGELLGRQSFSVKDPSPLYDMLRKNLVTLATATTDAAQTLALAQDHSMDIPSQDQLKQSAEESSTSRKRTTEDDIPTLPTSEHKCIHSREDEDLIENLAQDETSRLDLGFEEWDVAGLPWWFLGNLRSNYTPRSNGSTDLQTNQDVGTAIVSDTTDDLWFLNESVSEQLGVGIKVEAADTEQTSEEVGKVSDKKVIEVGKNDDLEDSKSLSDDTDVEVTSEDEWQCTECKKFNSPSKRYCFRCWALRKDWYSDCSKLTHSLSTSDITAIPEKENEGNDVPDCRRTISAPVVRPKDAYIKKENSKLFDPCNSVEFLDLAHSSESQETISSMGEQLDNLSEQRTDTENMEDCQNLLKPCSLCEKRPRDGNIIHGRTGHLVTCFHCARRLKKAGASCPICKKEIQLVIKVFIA
Target sequence (Q00987 whole entry, looked up): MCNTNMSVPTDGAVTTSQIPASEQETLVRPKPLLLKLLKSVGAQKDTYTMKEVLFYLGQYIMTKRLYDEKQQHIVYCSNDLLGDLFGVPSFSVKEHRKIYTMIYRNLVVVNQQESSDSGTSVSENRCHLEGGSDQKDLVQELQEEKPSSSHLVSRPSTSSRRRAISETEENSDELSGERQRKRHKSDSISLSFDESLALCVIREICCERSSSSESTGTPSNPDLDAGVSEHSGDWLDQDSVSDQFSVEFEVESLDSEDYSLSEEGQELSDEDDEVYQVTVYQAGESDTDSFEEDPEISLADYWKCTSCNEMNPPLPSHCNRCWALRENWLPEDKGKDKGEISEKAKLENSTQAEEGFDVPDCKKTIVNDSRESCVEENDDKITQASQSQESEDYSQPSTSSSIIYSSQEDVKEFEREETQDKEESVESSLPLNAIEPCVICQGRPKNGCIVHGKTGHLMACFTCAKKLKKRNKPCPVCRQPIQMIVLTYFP
Beta cell apopt: beta cell apoptosis inhibition | INS-1E cytokine-induced death, ATP luminescence, 48 h; percent of positive-control rescue, neutral wells zero | protection from apoptosis, % (no concentration beside the values) | 300,000 tested, 0.8% active | AID 435005;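 active = Every replicate reaches about 75%, or at least half do and their mean reaches it too, limit read from the data; inconclusive = At least half of replicates reach the limit but their mean does not; inactive = Under half of replicates reach the limit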;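 also: 0% = cytokine-treated negative control wells and 100% = positive control rescue; higher means more ATP so stronger rescue from cytokine killing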
MPTP block: permeability transition pore inhibition; isolated mouse mitochondria, Ca2+ swelling absorbance, 30 min; inhibition, % at 10 µM; 360,000 tested, 1.4% active;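 active = inhibition of 50% or more, scaled per plate between neutral and stimulator controls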;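 also: 0% = DMSO wells given calcium and 100% = 1 mM EGTA wells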
CSC inhib: cancer stem cell inhibition | 300,000 tested, 1.1% active | inhibition, % at 7.5 µM | cancer stem cell-like cells viability, luminescence; in the data active = inhibition above about 75%; inconclusive = no clear call, values can overlap the other calls; tested in HMLE shEcad cells
MPTP counter: Rhodamine 123 counter-screen of mitochondrial pore hits. AID 624504. inhibition, % at 10 µM. isolated mitochondria, membrane potential, Rhodamine 123 fluorescence. shares compounds with MPTP block. 5,000 tested, 78% active; in the data active = inhibition above about 22%;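 also: 0% = DMSO vehicle and 100% = positive control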
MPTP swell DR: MPTP inhibition, dose response swelling confirmation; 780 tested, 58% active; isolated mitochondria swelling, absorbance; shares compounds with MPTP block; IC50, µM; AID 651561; in the data active = IC50 below about 20 µM
MPTP cs DR: MPTP inhibitor counter-screen activity, dose response; shares compounds with MPTP block; isolated mitochondria counterscreen, fluorescence read-out; IC50, µM; 780 tested, 49% active; in the data active = IC50 below about 80 µM
An asterisk follows results filed as active; i = inactive; ? = inconclusive; · = not tested or not shown.

SMILES	SKKanGAS inh	NR3A LBD binder	Mdm2-MdmX inh	Beta cell apopt	MPTP block	CSC inhib	MPTP counter	others
CCOC(=O)NCCOC(=O)Nc1ccc(Cl)cc1	-3.3	-0.7	10.9	-8.6	-1.7	4.4	·
CC(C)Cc1nc(SCC(=O)NCC2CCCO2)c2c(=O)n(C)c(=O)n(C)c2n1 (centres undefined)	3.4	0.3	-1.6	3.0	1.4	-6.2	·
CCSc1nc2sc3c(c2c(=O)n1C1CCCCC1)CCN(C)C3	·	0.8	·	·	50.1*	·	29.8*
COCC1CCN(C(=O)c2cc(COc3cccc4cnccc34)on2)CC1	-4.6	-6.3	39.8	27.6	5.8	-4.2	·
O=[N+]([O-])c1ccc(-c2ccc(/C=N/c3c(-c4ccco4)nc4ccccn34)o2)c(Cl)c1	-4.8	·	·	·	·	·	·
CC(C)(C)c1ccc(S(=O)(=O)N2CCC(c3nc4ccc(Cl)cc4[nH]3)CC2)cc1	?	2.3	13.7	·	93.8*	18.9	89.5*
CCCOc1ccc(C2=CSC3=NCCN23)cc1	2.2	-1.2	17.6	0.9	0.0	40.1	·
CCN(CC)S(=O)(=O)c1cccc(NC(=O)CSc2nc3ccccc3[nH]2)c1	-0.6	-3.6	1.2	-3.2	65.2*	10.5	33.3*
CCN1C[C@@H]2[C@@H]3C(=O)N(Cc4ccccc4)C(=O)[C@@H]3[C@](C)(C1=O)N2C(=O)c1ccc(Br)cc1	·	1.3	·	·	-0.6	·	·
Cc1oc(/N=C/c2cccc3ccccc23)c(C#N)c1C	0.4	-0.2	6.9	-0.8	-2.3	-8.9	·
Cc1ccc(S(=O)(=O)NCc2ccncc2)cc1C	-2.3	0.4	14.8	89.5*	77.0*	-11.3	76.4*
CC(=NCCc1c(C)[nH]c2ccc(C)cc12)C1=C(O)CC(c2ccccc2)CC1=O (centres undefined)	4.5	-5.2	49.0	1.3	-2.4	63.7	·
COC(=O)c1ccccc1OCCCOc1ccc(C=O)cc1OC	-4.1	-5.3	-31.6	-12.3	57.5*	-13.5	-8.3	MPTP swell DR=11.4*;MPTP cs DR=>80
CC(=O)Nc1ccc(S(=O)(=O)NCCCc2ccccc2)cc1	-9.7	-0.5	28.1	·	-0.3	·	·
O=C(CCS(=O)(=O)Cc1ccc(Cl)cc1)NCCCN1CCN(c2ccccc2F)CC1	-2.1	2.2	8.8	-1.8	57.1*	-6.7	-2.9	MPTP swell DR=>100;MPTP cs DR=>80
COc1cccc2c1Oc1ncccc1N(C(=O)CCC(=O)NCc1cccc(C)c1)C2	-1.4	1.8	8.5	-11.0	1.2	-6.5	·
COc1ccc(CN(C)c2ccc(S(=O)(=O)N3CCN(C)CC3)cc2[N+](=O)[O-])cc1OC	·	-2.7	8.7	102.1*	97.0*	·	99.0*
CCc1c(C)nc2ncnn2c1NCCc1ccc(Cl)cc1	15.9	0.6	24.8	60.8	89.9*	-9.0	39.9*
COC(=O)c1ccc2c(=O)[nH]c(COC(=O)c3[nH]c(C)c(C(C)=O)c3C)nc2c1	·	-2.4	28.2	-3.2	6.7	-23.0	·
Cc1nn(CCCC(=O)N2CCN(c3ccc(F)cc3)CC2)c(C)c1[N+](=O)[O-]	-7.5	1.3	-8.0	-3.7	0.7	2.6	·
COC(=O)c1ccccc1COc1cccn2c(N(C)CC3CC3)c(C)nc12	·	·	·	·	66.8*	·	96.6*
CC1CC(N(C(=O)c2ccco2)c2ccccc2)c2ccccc2N1C(=O)c1ccco1 (centres undefined)	-1.1	-2.6	4.0	-0.2	2.7	-5.9	·
CN(C)CCC(=O)c1ccc(Cl)cc1	1.9	-2.2	-11.4	-4.3	98.9*	27.7	5.1	MPTP swell DR=10.5*;MPTP cs DR=>80
CCCCC(=O)NC(c1ccc([N+](=O)[O-])cc1)c1c(O)ccc2ccccc12 (centres undefined)	41.3	-1.1	47.3	33.1	68.7*	64.8	78.5*
C/C(=N\NC(=O)C1CCCC1)c1ccc(Cl)cc1Cl	·	-0.8	21.5	3.4	-0.2	-17.2	·
SMILES	SKKanGAS inh	NR3A LBD binder	Mdm2-MdmX inh	Beta cell apopt	MPTP block	CSC inhib	MPTP counter	others
O=C(NCCCNC(=O)c1cnccn1)c1cccc(Cl)c1	-1.8	2.7	-7.0	-1.3	-1.9	-1.9	·
Brc1ccc(CNc2ccc3ncccc3c2)cc1	2.4	-2.5	-60.3	29.7	91.8*	-3.1	86.4*
O=C(NCCCNc1ccc(C(F)(F)F)cc1[N+](=O)[O-])c1ccc(Cl)cc1	17.2	5.8	21.3	-3.7	57.9*	30.5	73.9*
O=C(NNC1=C(C(=O)C(F)(F)F)CCC1)c1ccc(Br)cc1	106.4*	-17.6	39.8	6.4	93.0*	106.7*	74.6*
CC(C)CNC(=S)Nc1ccc(Oc2ccccc2)cc1	0.7	-0.2	16.0	-3.5	91.9*	·	98.1*
O=C(NCCc1c[nH]c2ccccc12)C(F)(F)F	-4.2	-19.4	5.3	·	-5.1	0.9	·
N#C/C(=C(/O)c1ccc(-c2cccc([N+](=O)[O-])c2)o1)c1nc2ccccc2s1	23.6	2.2	6.5	·	97.9*	·	68.6*
Clc1ccc(/C=C/c2nc3ccccc3[nH]2)c(Cl)c1	43.2	17.1*	-56.0	44.7	86.2*	-17.9	79.4*
CC(=O)c1ccc(OCc2ccc(C(=O)c3ccccc3)cc2)cc1	7.0	0.1	-10.8	51.3	93.8*	11.3	94.2*
COc1ccc(CCN2CCCn3c2nc2c3c(=O)n(C)c(=O)n2C)cc1OC	-8.9	-1.0	-5.0	·	-0.6	·	·
Cc1cc(C(=O)NCc2ccccc2Cl)n(-c2ccccc2)n1	-0.2	-0.1	-18.3	-4.0	0.8	-4.8	·
Cc1sc2ncnc(N3CCCCC3C)c2c1C (centres undefined)	6.6	-1.9	20.0	17.8	59.6*	6.7	53.6*
O=C(Nc1cccc(C(F)(F)F)c1)n1cc(-c2ccccn2)c(N2CCOCC2)n1	5.1	-2.5	-7.5	4.4	86.5*	12.0	96.0*
C[C@H](NC(=O)c1[nH]cnc1C(=O)Nc1ccccc1)c1ccccc1	·	-5.4	15.4	-2.2	1.7	10.0	·
O=C(CNC(=O)c1ccccc1)N/N=C/c1cc(Br)ccc1O	-3.6	-11.2	39.8	74.7	-1.2	21.4	·
O=C(c1cc2cc(F)ccc2[nH]1)N1CCN(c2cccc(Cl)c2)CC1	12.3	3.6	39.1	3.8	0.8	-5.4	·
OC(CN1CCCCCC1)CN(c1ccccc1)c1ccccc1 (centres undefined)	-1.7	-3.0	-3.8	30.6	67.1*	-5.0	51.1*
CC1CN2C(c3ccc(Cl)cc3)=CSC2=N1 (centres undefined)	-4.5	3.2	-3.8	2.8	-0.6	-7.5	·
O=C1CN(C(=O)COc2ccc(F)cc2Br)c2ccccc2N1	-2.7	-1.0	18.2	-0.4	1.1	-8.6	·
COc1cc(/C=C2/NC(=O)N(Cc3ccccc3F)C2=O)cc(OC)c1O	-6.1	1.4	-20.3	-4.0	2.0	-6.5	·
CCNc1ccc(S(=O)(=O)N(C)C)cc1NCC(=O)Nc1ccc(F)c(Cl)c1	0.2	-3.3	10.7	29.6	58.8*	-3.3	70.5*
O=[N+]([O-])c1ccc2nc(-c3ccc(Cl)cc3)n(OCc3ccccc3)c2c1	-5.1	18.2*	-77.9	18.0	88.8*	28.3	93.6*
